{"source": "ChEMBL document CHEMBL1961873", "about": "“Compounds: GSK PKIS; Assays: Nanosyn kinase panel” (2012);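 further: values are mean percent inhibition of ROCK1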"}
{"molecular_target": "Rho-associated protein kinase 1 (Homo sapiens) (UniProt Q13464)", "sequence (Q13464 2-1354 limits assumed)": "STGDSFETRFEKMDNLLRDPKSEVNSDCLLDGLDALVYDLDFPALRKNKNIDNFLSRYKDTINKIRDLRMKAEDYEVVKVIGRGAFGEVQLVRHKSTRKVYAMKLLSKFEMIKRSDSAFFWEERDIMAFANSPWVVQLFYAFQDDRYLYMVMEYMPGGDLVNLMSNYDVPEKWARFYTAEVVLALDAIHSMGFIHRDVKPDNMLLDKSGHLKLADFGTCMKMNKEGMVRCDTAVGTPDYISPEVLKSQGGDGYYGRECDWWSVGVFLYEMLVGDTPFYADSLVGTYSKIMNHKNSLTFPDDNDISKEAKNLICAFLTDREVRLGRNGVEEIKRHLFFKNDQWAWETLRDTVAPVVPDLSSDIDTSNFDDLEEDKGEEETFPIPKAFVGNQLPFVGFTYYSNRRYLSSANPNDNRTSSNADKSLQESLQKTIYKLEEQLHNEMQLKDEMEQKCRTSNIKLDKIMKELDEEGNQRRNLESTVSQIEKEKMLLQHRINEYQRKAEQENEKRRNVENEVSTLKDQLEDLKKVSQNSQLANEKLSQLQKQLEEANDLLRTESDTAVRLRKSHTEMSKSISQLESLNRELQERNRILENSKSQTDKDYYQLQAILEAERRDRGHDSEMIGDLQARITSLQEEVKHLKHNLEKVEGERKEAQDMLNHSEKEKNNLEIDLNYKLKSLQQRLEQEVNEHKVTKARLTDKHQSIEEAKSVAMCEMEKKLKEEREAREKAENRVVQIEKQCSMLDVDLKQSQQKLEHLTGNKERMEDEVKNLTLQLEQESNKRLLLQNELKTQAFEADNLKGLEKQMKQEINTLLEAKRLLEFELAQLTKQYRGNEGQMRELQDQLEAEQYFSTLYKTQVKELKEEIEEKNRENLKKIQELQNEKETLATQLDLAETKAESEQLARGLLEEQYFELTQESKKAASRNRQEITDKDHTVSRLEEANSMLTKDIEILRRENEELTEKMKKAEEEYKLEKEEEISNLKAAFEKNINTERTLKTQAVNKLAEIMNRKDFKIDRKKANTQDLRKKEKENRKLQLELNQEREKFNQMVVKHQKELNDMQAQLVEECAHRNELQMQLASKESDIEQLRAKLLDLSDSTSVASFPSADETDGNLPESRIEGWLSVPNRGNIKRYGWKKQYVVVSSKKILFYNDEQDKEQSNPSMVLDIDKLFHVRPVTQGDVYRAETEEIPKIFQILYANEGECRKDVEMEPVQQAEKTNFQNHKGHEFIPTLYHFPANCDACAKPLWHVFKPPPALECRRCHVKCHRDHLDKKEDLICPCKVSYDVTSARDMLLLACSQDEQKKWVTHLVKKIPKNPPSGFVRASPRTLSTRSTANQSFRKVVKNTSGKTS", "conditions": "at 0.1 µM", "units": {"inhibition": "%"}}
{"smiles": "c1ccc(COc2ccc(Nc3ncnc4ccc(-c5ccco5)cc34)cc2)cc1", "inhibition": 0.21}
{"smiles": "COC(=O)Nc1nc2ccc(S(=O)(=O)c3ccc(NC(=O)Nc4cc(C(F)(F)F)ccc4F)cc3)cc2[nH]1", "inhibition": 0.44}
{"smiles": "CN(C)CCOc1ccc(-c2nc(-c3ccncc3)c(-c3ccc4c(c3)CC/C4=N\\O)[nH]2)cc1", "inhibition": 0.51}
{"smiles": "CS(=O)(=O)CCNCc1ccc(-c2ccc3ncnc(Nc4ccc(OCc5ccccc5)c(C(F)(F)F)c4)c3c2)o1", "inhibition": 10.3}
{"smiles": "COc1cc2ncn(-c3cc(OCc4ccccc4C(F)(F)F)c(C(=O)N(C)C)s3)c2cc1OC", "inhibition": -0.15}
{"smiles": "CC(C)COC(=O)c1ccc2c(c1)/C(=C/Nc1ccc(S(N)(=O)=O)cc1)C(=O)N2", "inhibition": 4.52}
{"smiles": "CCc1nn2ncccc2c1-c1ccnc(NC2CC2)n1", "inhibition": 0.66}
{"smiles": "CN1CCC(n2cnc(-c3ccc(F)cc3)c2-c2ccnc(Nc3ccccc3)n2)CC1", "inhibition": -0.46}
{"smiles": "FC(F)(F)c1cccc(-c2nn3ncccc3c2-c2ccnc(Nc3ccc4c(c3)OCCO4)n2)c1", "inhibition": 0}
{"smiles": "COc1ccc2[nH]c3c4[nH]c5ccc(OC)cc5c4c4c(c3c2c1)C(=O)NC4=O", "inhibition": 1.15}
{"smiles": "CNC(=O)c1cccc(C#Cc2cncnc2Nc2ccc(OCc3cccc(F)c3)c(Cl)c2)c1", "inhibition": -1.85}
{"smiles": "COc1cc(N2CCN(C(C)C)CC2)ccc1Nc1nc(Nc2ccc(F)cc2C(N)=O)c2cc[nH]c2n1", "inhibition": 1.79}
{"smiles": "Fc1ccc(-c2cc(-c3c[nH]nc3-c3ccccn3)ccn2)cc1", "inhibition": -0.11}
{"smiles": "COc1cc2c(cc1Nc1nc(Nc3ccsc3C(N)=O)c3cc[nH]c3n1)N(C(=O)CN(C)C)CCC2(C)C", "inhibition": 25}
{"smiles": "Fc1ccc(-c2nn3ccccc3c2-c2ccncc2)cc1", "inhibition": 5.05}
{"smiles": "CCCN(CCS(C)(=O)=O)Cc1ccc(-c2ccc3ncnc(Nc4ccc(OCc5cccc(F)c5)c(Cl)c4)c3c2)o1", "inhibition": 0.42}
{"smiles": "COc1cc(/C=N/Nc2ncnc3[nH]ncc23)ccc1O", "inhibition": 1.5}
{"smiles": "c1cc(-c2cnn3nc(N4CCOCC4)ccc23)nc(NC2CC2)n1", "inhibition": 1.67}
{"smiles": "CN1CCC(n2cnc(-c3ccc(F)cc3)c2-c2ccnc(N)n2)CC1", "inhibition": -0.08}
{"smiles": "Fc1ccc(-c2nn3ncccc3c2-c2ccnc(Nc3ccc4c(c3)OCCO4)n2)cc1", "inhibition": -0.74}
{"smiles": "COc1ccc(-c2oc3ncnc(N)c3c2-c2ccc(NC(=O)Nc3cc(C(F)(F)F)ccc3F)cc2)cc1", "inhibition": 2.21}
{"smiles": "CCN(CC)S(=O)(=O)c1ccc(OC)c(Nc2ncc(-c3ccccc3)o2)c1", "inhibition": 0.86}
{"smiles": "Cc1ccc(O)cc1Nc1ccnc2cc(-c3ccccn3)ccc12", "inhibition": 0.91}
{"smiles": "COc1ccc(-c2nn3ncccc3c2-c2ccnc(Nc3ccc4c(c3)OCCO4)n2)cc1", "inhibition": 0.43}
{"smiles": "COc1cccc(-n2ncc3c(N/N=C/c4ccc(F)cc4)ncnc32)c1", "inhibition": 1}
{"smiles": "CC1=C(C(=O)Nc2cc(Cl)c3[nH]ncc3c2)C(c2ccc(C(F)(F)F)cc2)CC(=O)N1", "note": "(centres undefined)", "inhibition": 70.7}
{"smiles": "COc1cccc(-c2c[nH]c3c(N/N=C/c4ccncc4)ncnc23)c1", "inhibition": 1.94}
{"smiles": "CC(C)(CO)CNC(=O)c1ccc2c(c1)/C(=N/Nc1ccc(S(N)(=O)=O)cc1)C(=O)N2", "inhibition": 0.33}
{"smiles": "NS(=O)(=O)c1ccc(N/N=C2\\C(=O)Nc3ccc4ncccc4c32)cc1", "inhibition": 7.13}
{"smiles": "CCn1c(-c2nonc2N)nc2cnc(Oc3cccc(NC(=O)c4ccc(N(C)C)cc4)c3)cc21", "inhibition": 85.5}
{"smiles": "c1ccc(-c2nc3n(c2-c2ccc4c(c2)OCO4)CCC3)nc1", "inhibition": 3.64}
{"smiles": "NC(=O)c1sc(-n2cnc3ccc(C(F)(F)F)cc32)cc1OCc1ccccc1Br", "inhibition": 0.45}
{"smiles": "COc1ccc(-c2cc3c(N)ncnc3o2)cc1", "inhibition": -0.42}
{"smiles": "N#Cc1c(NC(=O)c2ccc(F)cc2)sc2c1CCCC2", "inhibition": 0.43}
